Laboratory results: PubChem BioAssay (EPA / NIEHS)
Several values for one entry are separate records, joined by “and”; a condition that tells them apart may be missing. Identical values can stand only once. A structure can be active in one record and inactive in another. Activity calls are given as the source filed them. The calls were made as follows: active = hit-call score of the fitted dose curve at least 0.9, where 1 is the maximum; inactive = score below 0.9.

Experiments:
[1] = read-out: Cyclin D2 (CCND2), CCND2 (gene 894); experiment: LTEA_HepaRG_CCND2: Life Technologies and Expression Analysis (LTEA) Assay for Cyclin D2 (CCND2) using HepaRG (AID 2283449); conditions: mRNA level, 48 h; actives raise or lower the signal;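 also: CCND2 transcript measured by TaqMan qRT-PCR and normalised to three housekeeping genes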
Outline: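 Differentiated human HepaRG cells were exposed for 48 h in serum-free induction medium to eight half-log concentrations topping at 100 uM (0.5% DMSO vehicle). CCND2 mRNA was quantified by TaqMan qRT-PCR, normalised to ACTB, GAPDH and POLR2A, and fitted bidirectionally against DMSO.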

[2] = read-out: Cyclin Dependent Kinase Inhibitor 1A (CDKN1A), CDKN1A (gene 1026); experiment: LTEA_HepaRG_CDKN1A: Life Technologies and Expression Analysis (LTEA) Assay for Cyclin Dependent Kinase Inhibitor 1A (CDKN1A) using HepaRG (AID 2283450); conditions: mRNA level, 48 h; actives raise or lower the signal
Procedure: LTEA_HepaRG is a cell based, multiplexed-readout assay that uses HepaRG, a human liver cell line, with measurements taken at 48 hours after chemical dosing on a 96-well plate.LTEA_HepaRG_CDKN1A is one of 102 assay component(s) measured in the LTEA HepaRG cell culture assay. It is a marker of Cell proliferation, survival, death.Data from the assay component LTEA_HepaRG_CDKN1A was analyzed into 1 endpoint. This assay endpoint, LTEA_HepaRG_CDKN1A, was analyzed with bidirectional fitting relative to DMSO as the negative control and baseline of activity. Using a type of inducible reporter, measures of mRNA induction for gain or loss-of-signal activity can be used to understand regulation of transcription factor activity. To generalize the intended target to other relatable targets, this assay endpoint is annotated to the cell cycle intended target family, where the subfamily is Cell proliferation, survival, death.
A total of 1060 chemcials from the ToxCast library were tested in eight-point concentration-response experiments. Cell culture and cytotoxicity assays were conducted at Thermo Fisher Scientific's Custom Services facility (Madison, WI). A single lot of human HepaRG cells (Thermo Fisher Scientific, Frederick, MD) was used for the cell culture experiments. 96-well format collagen type I coated plates of human HepaRG cells were prepared using established methods. Briefly, cryopreserved HepaRG cells were thawed, plated at a density of approximately 100,000 cells/well in HepaRG Thaw, Plate, and General Purpose media (HPRG770, Thermo Fisher Scientific), and incubated for 48 hours. 0.5% DMSO was selected as vehicle control to balance the requisite need of DMSO in HepaRG cultures to maintain differentiation (for example, baseline metabolism, proportions of hepatocytes vs. cholangiocytes), while enabling further hepatic receptor pathway activation (for example, PXR and CAR) in response to chemical exposure. 48 hours after plating, the culture medium was replaced with HepaRG Serum-Free Incudtion Media. Cells were exposed to each test chemical in duplicate and maintained in CO2 incubators for another 48 hours. Chemical plates were thawed to room temperature and 200x concentrations of treatment groups were prepared. 8-point conentration-reponse curves were made with the highest exposure at 100 uM, followed by half-log dilutions, all in 0.5% DMSO. Each test plate contained variouse controls, induction positive controls (1mM phenobarbital), cytotoxicity positive controls ([…] aflatoxin B1), vehicle controls (0.5% DMSO), and total lysis controls (0.5% DMSO). Cell morphology images were taken using an Essen IncuCyte FLR automated microscope, with six 96-well plates imaged in about 24 minutes. Images were captured and exported and JPEG files. Spent culture media was transfered to black-well plates for the LDH assay, and remaining media was sorted at -80 C for later use. Cells were treated with RLT buffer and frozen until shipped for gene expression analysis. Total RNA was isolated from the cell suspension in 75 uL of Buffer RLT (Qiagen, Germantown, MD 20874) by Quintiles/Expression Analysis (Durham, NC) using a custom isolation procedure. Total RNA from each plate well was transferred to a preamplification plate. Fluidigm's 96.96 Dynamic ArrayTM (Fluidigm, Amsterdam, the Netherlands) technology was used for gene expression analyses by quantitative reverse transcription polymerase chain reaction (qRT-PCR, performed by Quintiles/Expression Analysis, Durham, NC)89. Standard TaqManTM Assays (Applied Biosystems/ThermoFisher Scientific, Foster City, CA) were used to assess the expression of 93 genes selected based on their selectivity and sensitivity to important hepatic receptors known to be modulated by environmental chemicals; importance in human hepatocyte functionality; and hepatotoxicity. […]

[3] = read-out: Cyclin D1 (CCND1), CCND1 (gene 595); experiment: LTEA_HepaRG_CCND1: Life Technologies and Expression Analysis (LTEA) Assay for Cyclin D1 (CCND1) using HepaRG (AID 2283451); conditions: mRNA level, 48 h; actives raise or lower the signal;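 as to AC50: TaqMan qRT-PCR transcript level normalised to ACTB GAPDH and POLR2A housekeeping genes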
Outline: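 Expression of CCND1 was quantified by qRT-PCR on Fluidigm arrays using ACTB, GAPDH and POLR2A as reference genes. HepaRG cultures, plated 48 h beforehand, were dosed for 48 h at up to 100 uM (half-log, 8 points) in 0.5% DMSO.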

[4] = read-out: catalase (CAT), CAT (gene 847); experiment: LTEA_HepaRG_CAT: Life Technologies and Expression Analysis (LTEA) Assay for catalase (CAT) using HepaRG (AID 2283452); conditions: mRNA level, 48 h; actives raise or lower the signal;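 as to AC50: TaqMan qRT-PCR signal normalized to ACTB GAPDH and POLR2A housekeeping genes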
Outline: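 Differentiated HepaRG cells in serum-free induction medium were dosed 48 h in duplicate, eight half-log concentrations from 100 uM in 0.5% DMSO. Transcript measured by TaqMan qRT-PCR, normalised to ACTB/GAPDH/POLR2A, fitted bidirectionally against DMSO.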

[5] = read-out: flavin-containing dimethylaniline monooxygenases 3 (FMO3), FMO3 (gene 2328); experiment: LTEA_HepaRG_FMO3: Life Technologies and Expression Analysis (LTEA) Assay for flavin-containing dimethylaniline monooxygenases 3 (FMO3) using HepaRG (AID 2283453); conditions: mRNA level, 48 h; actives raise or lower the signal
Outline: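 Differentiated HepaRG cells in serum-free induction medium, exposed 48 h in duplicate to 8 half-log concentrations up to 100 uM in 0.5% DMSO. FMO3 mRNA by qRT-PCR, normalized to ACTB, GAPDH, POLR2A; bidirectional fit vs DMSO.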

[6] = read-out: Cytochrome P450 (CYP1A1), CYP1A1 (gene 1543); experiment: LTEA_HepaRG_CYP1A1: Life Technologies and Expression Analysis (LTEA) Assay for Cytochrome P450 (CYP1A1) using HepaRG (AID 2283454); conditions: mRNA level, 48 h; actives raise or lower the signal
Outline: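 CYP1A1 transcript levels measured by Fluidigm qRT-PCR against three housekeeping genes, 48 h after chemical dosing of human HepaRG cells (highest concentration 100 uM, half-log steps, 0.5% DMSO vehicle). Gain or loss of signal fitted relative to DMSO.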

[7] = read-out: CFLAR gene, CFLAR (gene 8837); experiment: LTEA_HepaRG_CFLAR: Life Technologies and Expression Analysis (LTEA) Assay for CFLAR gene using HepaRG (AID 2283455); conditions: mRNA level, 48 h; actives raise or lower the signal
Outline: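 HepaRG cells were plated for 48 h, switched to serum-free induction medium, then exposed in duplicate for 48 h to 8 concentrations (top 100 uM, half-log steps, 0.5% DMSO). CFLAR mRNA was measured by qRT-PCR, normalized to ACTB, GAPDH and POLR2A.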

[8] = read-out: Forkhead box O1 (FOXO1), FOXO1 (gene 2308); experiment: LTEA_HepaRG_FOXO1: Life Technologies and Expression Analysis (LTEA) Assay for Forkhead box O1 (FOXO1) using HepaRG (AID 2283456); conditions: mRNA level, 48 h; actives raise or lower the signal
Outline: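 Differentiated human HepaRG cells in serum-free induction medium were exposed in duplicate for 48 h to eight half-log concentrations (top 100 uM, 0.5% DMSO). FOXO1 mRNA was measured by TaqMan qRT-PCR, normalised to ACTB, GAPDH and POLR2A, and fitted bidirectionally against DMSO.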

[9] = read-out: growth arrest and DNA damage 45 (GADD45A), GADD45A (gene 1647); experiment: LTEA_HepaRG_GADD45A: Life Technologies and Expression Analysis (LTEA) Assay for growth arrest and DNA damage 45 (GADD45A) using HepaRG (AID 2283458); conditions: mRNA level, 48 h; actives raise or lower the signal
Outline: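 Cells plated and cultured 48 h, switched to serum-free induction medium, then dosed for 48 h (100 uM top, half-log dilutions, 0.5% DMSO). RNA was isolated and transcript measured by Fluidigm qRT-PCR.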

[10] = CEETOX_H295R_TESTO: CeeTox H295R High-throughput Steroidogenesis Assay for Testosterone (TESTO) (AID 2283457); conditions: actives raise or lower the signal
Outline: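 Testosterone secreted into the medium over 48 h by H295R cells (maximum passage 10) was quantified by LC-MS/MS after MTBE extraction. Fitted in both directions against DMSO, with concentrations diluted until MTT viability was ≥70%.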

SMILES: C=C(C)C(N)=O
- outcome [1]: inactive
- outcome [2]: inactive
- outcome [3]: inactive
- outcome [4]: inactive
- outcome [5]: inactive
- AC50 [6]: 50 µM (active)
- outcome [7]: inactive
- outcome [8]: inactive
- outcome [9]: inactive

SMILES: CC/C(=C(\c1ccccc1)c1ccc(OCCN(C)C)cc1)c1ccccc1
- outcome [1]: inactive
- outcome [2]: inactive
- AC50 [3]: 28.1 µM (active) and 38.6 µM (active)
- AC50 [4]: 51.7 µM (active)
- outcome [4]: inactive
- AC50 [5]: 27.9 µM (active) and 33.7 µM (active)
- AC50 [6]: 26.8 µM (active) and 68.3 µM (active)
- AC50 [7]: 64.9 µM (active) and 93.4 µM (active)
- AC50 [8]: 69.8 µM (active)
- outcome [8]: inactive
- outcome [9]: inactive

SMILES: CC=CC(=O)C1=C(C)C=CCC1(C)C
- outcome [10]: inactive

SMILES: C#C[C@]1(O)CC[C@H]2[C@@H]3CCc4cc(O)ccc4[C@H]3CC[C@@]21C
- outcome [1]: inactive
- outcome [2]: inactive
- outcome [3]: inactive
- outcome [4]: inactive
- outcome [5]: inactive
- outcome [6]: inactive
- outcome [7]: inactive
- outcome [8]: inactive
- outcome [9]: inactive

SMILES: CC(=N[Si](C)(C)C)O[Si](C)(C)C
- outcome [10]: inactive

SMILES: CC(C)(C)c1cccc(O)c1
- outcome [10]: inactive

SMILES: COC(=O)c1ccc(C(=O)OC)cc1
- outcome [1]: inactive
- outcome [2]: inactive
- outcome [3]: inactive
- outcome [4]: inactive
- outcome [5]: inactive
- AC50 [6]: 65.1 µM (active)
- outcome [7]: inactive
- outcome [8]: inactive
- outcome [9]: inactive

SMILES: OCCCO
- outcome [10]: inactive

SMILES: CCCCOCCOCCO
- outcome [1]: inactive
- outcome [2]: inactive
- outcome [3]: inactive
- outcome [4]: inactive
- outcome [5]: inactive
- AC50 [6]: 50 µM (active)
- outcome [7]: inactive
- outcome [8]: inactive
- outcome [9]: inactive

SMILES: O=C(c1ccc(OCCN2CCCCC2)cc1)c1c(-c2ccc(O)cc2)sc2cc(O)ccc12
- outcome [1]: inactive
- outcome [2]: inactive
- AC50 [3]: 96.1 µM (active)
- AC50 [4]: 50 µM (active)
- AC50 [5]: 72.3 µM (active)
- outcome [6]: inactive
- AC50 [7]: 65.4 µM (active)
- AC50 [8]: 86 µM (active)
- outcome [9]: inactive

SMILES: C[C@]12CC[C@@H]3c4ccc(O)cc4CC[C@H]3[C@@H]1CC[C@@H]2O
- outcome [1]: inactive
- AC50 [2]: 80.3 µM (active)
- outcome [3]: inactive
- outcome [4]: inactive
- outcome [5]: inactive
- AC50 [6]: 66.1 µM (active)
- outcome [7]: inactive
- outcome [8]: inactive
- outcome [9]: inactive
